The inhibition is the relative decrease from the control value, in per cent. One may read the viability as a read-out of living cells in per cent, often relative to untreated cells.

Results filed as inconclusive are left out. Calls of active or inactive are those of the source.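 Rule for the calls, unless noted: active = viability at or below 27.92% in each of two runs, the all-compound median minus 4 SD; inconclusive = no clear call, values can overlap the other calls; inactive = the rest.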

Test [1] deals with Pantothenate synthetase (Mycobacterium tuberculosis (strain ATCC 25618 / H37Rv)) (UniProt P9WIL5). Put plainly: Recombinant Mtb pantothenate synthetase (PanC) inhibitors, coupled enzyme, confirmatory (AID 375; call rule not given here;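 note: 0% = full reaction with vehicle and 100% = no enzyme background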). The settings on record: coupled enzyme assay; at 10 µM, stronger effect = higher value.
Test [2] is described as follows: reducers of endogenous Her2 protein level, primary screen, SKBR3 breast tumor cells, AlphaScreen, ATP viability (AID 461;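 active = Her2 level under about 52% in both replicate screens, with viability over 70% of control, limit read from the data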;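 for Her2 level: lower value means less Her2 protein in the cells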;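 for viability: percent of carrier control wells set as 100% viability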). The settings on record: 18-24 h, measured here: SKBR3 viability, ATP luminescence, at 10 µM. In general terms: In Alpha technology, singlet oxygen from a donor bead excites a nearby acceptor bead.
Test [3] deals with Receptor tyrosine-protein kinase erbB-2 (Homo sapiens) (UniProt P04626). The test is described as above. The settings on record: 18-24 h, at 10 µM, stronger effect = lower value.
Test [4] can be described thus: SK-BR-3 cell growth inhibitors, pilot screen, 24 h, human (AID 572;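 active = viability at or below 10% of carrier control in both of two separate runs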;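 note: compound exposure lasted between 18 and 24 h rather than exactly 24 h; 100% = carrier-treated control wells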). The settings on record: SK-BR-3 viability, CellTiter-Glo luminescence, at 10 µM, stronger effect = lower value.
Test [5] in a line: HUVEC growth inhibition – cell-based, human, primary screen (AID 575;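 active = viability at or below 30% in both replicate assays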;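 note: 100% = median of untreated cell wells with 0.1% DMSO on each plate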). To be noted: HUVEC proliferation, CellTiter-Glo luminescence, 72 h; at 10 µM; stronger effect = lower value. In general terms: ATP-based viability assays read luminescence as a measure of living cells.
Test [6] in a line: growth inhibitors of H69AR lung tumor, primary screen, human, duplicate replicates (AID 580;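 active = viability at or under a set limit in both replicates, limit being median viability minus 3 SD, cut at about 48% in these data, passing the limit was not always enough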;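 note: 100% = mean luminescence of untreated wells and 0% = no signal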). The settings on record: H69AR lung tumor cells viability, ATP luminescence, 72 h; at 10 µM; stronger effect = lower value.
A short description of test [7]: reversal of MRP1-mediated doxorubicin resistance, pilot screen, H69AR cells, doxorubicin co-treatment (AID 601;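 active = viability loss from added drug above about 55%, and viability with drug at most 40%, in both replicates, limit read from the data, passing the limit was not always enough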). To be noted: CellTiter-Glo, 72 h, at 10 µM.
Test [8] in a line: 384-well plate pilot, post-Golgi transport modulator project, inhibition of yeast transport mutant growth (AID 636; in the data active = inhibition above about 31%). The settings on record: absorbance 615 nm, about 18 h, stronger effect = higher value.
Test [9] in a line: growth suppression of yeast trafficking mutant, preliminary HTS, modulators of trafficking downstream of Golgi apparatus project, 1536-format plate, OD 615 nm (AID 637; in the data active = inhibition above about 30%). The settings on record: yeast transport mutant growth, absorbance 615 nm, 18 h; stronger effect = higher value.
Test [10] is described as follows: OD615 S. cerevisiae growth inhibition, permissive medium, pilot counter-assay, permissive growth control for S. cerevisiae lifespan shortening project (AID 705;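 active = growth inhibition above 25% in both replicates, a cutoff set 3 SD above the mean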). To be noted: OD615, 24 h, at 10 µM, stronger effect = higher value.
Test [11] is described as follows: Restrictive medium S. cerevisiae growth inhibition, OD615, pilot screen of yeast lifespan reduction project, restrictive growth control (AID 706;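 active = growth inhibition above a set limit, 3 SD over mean compound inhibition, in both replicates, cut at about 43% in these data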;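 note: modified DeaD lifespan yeast strain shifted to restrictive glucose medium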). The settings on record: OD615, 48 h, at 10 µM, stronger effect = higher value.
Test [12] is described as follows: viability gain of MRP-1-high H69AR cells under doxorubicin, pilot screen, MRP-1 activator project, CellTiter-Glo, duplicate (AID 807;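 active = viability increase at or above a cutoff of the median across tested compounds plus 3 SD, cut at about 8.5% in these data, passing the limit was not always enough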;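 note: compound pretreatment 18-22 h then 72 h combined with doxorubicin; 0% = doxorubicin alone and 100% = vehicle without doxorubicin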). The settings on record: H69AR viability with doxorubicin, CellTiter-Glo luminescence; at 10 µM; stronger effect = higher value.
A short description of test [13]: growth suppression of beta-catenin knockout HCT116, pilot screen, human colon tumor cells (AID 823;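 active = cell viability at or below a set limit in both duplicate runs, the limit being the all-compound median minus 4 SD, cut at about 23% in these data, passing the limit was not always enough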;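 note: 0% = wells killed by 20 µM Hyamine and 100% = untreated DMSO cell wells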). The settings on record: CellTiter-Glo, 60 h, at 10 µM, stronger effect = lower value.
The nature of test [14]: growth suppression of PTEN-deleted HCT116, pilot screen, cell-based, HCT116 clonal line, CellTiter-Glo (AID 824).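 Note: 0% = 20 µM Hyamine control and 100% = vehicle cell control.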 The settings on record: 60 h, at 10 µM, stronger effect = lower value.
Test [15] is described as follows: inhibitors of the yeast RAM network, pilot screen, dse1pr::URA3 reporter, 5-FOA selection (AID 869;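 active = inhibition over a set limit, the all-compound mean plus 3 SD, in both replicate runs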;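 note: 0% = DMSO wells with no growth and 100% = 10 µM 1-NA-PP1 with full growth; RAM network block rescues cells from 5-FOA so hits raise OD615 growth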). The settings on record: S. cerevisiae dse1pr::URA3 5-FOA growth, OD615, 2 d, at 10 µM, stronger effect = higher value.
The nature of test [16]: RAM signaling pathway blockade in yeast – S. cerevisiae, Pdr1DBD-CYC8 efflux-inhibited sensitized strain, primary screen (AID 1298;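 active = RAM network inhibition above 8.4% in each of two replicates, 3 SD over the compound average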;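 note: 0% = DMSO untreated cells without growth and 100% = 10 µM 1-NA-PP1 full growth; higher means more yeast growth rescued from 5-FOA killing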). The settings on record: S. cerevisiae cbk1-as DSE1-URA3 strain, 5-FOA growth OD615, 2 d; at 50 µM; stronger effect = higher value.

Pantothenate synthetase (Mycobacterium tuberculosis (strain ATCC 25618 / H37Rv)), sequence (P9WIL5 whole entry, looked up): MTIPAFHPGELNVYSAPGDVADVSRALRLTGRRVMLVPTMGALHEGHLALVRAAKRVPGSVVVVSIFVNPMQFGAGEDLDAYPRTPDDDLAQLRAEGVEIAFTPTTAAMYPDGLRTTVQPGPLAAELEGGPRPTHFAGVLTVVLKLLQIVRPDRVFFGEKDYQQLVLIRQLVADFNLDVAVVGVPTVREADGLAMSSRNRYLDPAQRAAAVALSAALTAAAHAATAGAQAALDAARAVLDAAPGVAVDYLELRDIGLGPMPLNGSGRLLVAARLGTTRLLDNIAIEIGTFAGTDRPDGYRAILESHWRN
Receptor tyrosine-protein kinase erbB-2 (Homo sapiens), sequence (P04626 whole entry, looked up): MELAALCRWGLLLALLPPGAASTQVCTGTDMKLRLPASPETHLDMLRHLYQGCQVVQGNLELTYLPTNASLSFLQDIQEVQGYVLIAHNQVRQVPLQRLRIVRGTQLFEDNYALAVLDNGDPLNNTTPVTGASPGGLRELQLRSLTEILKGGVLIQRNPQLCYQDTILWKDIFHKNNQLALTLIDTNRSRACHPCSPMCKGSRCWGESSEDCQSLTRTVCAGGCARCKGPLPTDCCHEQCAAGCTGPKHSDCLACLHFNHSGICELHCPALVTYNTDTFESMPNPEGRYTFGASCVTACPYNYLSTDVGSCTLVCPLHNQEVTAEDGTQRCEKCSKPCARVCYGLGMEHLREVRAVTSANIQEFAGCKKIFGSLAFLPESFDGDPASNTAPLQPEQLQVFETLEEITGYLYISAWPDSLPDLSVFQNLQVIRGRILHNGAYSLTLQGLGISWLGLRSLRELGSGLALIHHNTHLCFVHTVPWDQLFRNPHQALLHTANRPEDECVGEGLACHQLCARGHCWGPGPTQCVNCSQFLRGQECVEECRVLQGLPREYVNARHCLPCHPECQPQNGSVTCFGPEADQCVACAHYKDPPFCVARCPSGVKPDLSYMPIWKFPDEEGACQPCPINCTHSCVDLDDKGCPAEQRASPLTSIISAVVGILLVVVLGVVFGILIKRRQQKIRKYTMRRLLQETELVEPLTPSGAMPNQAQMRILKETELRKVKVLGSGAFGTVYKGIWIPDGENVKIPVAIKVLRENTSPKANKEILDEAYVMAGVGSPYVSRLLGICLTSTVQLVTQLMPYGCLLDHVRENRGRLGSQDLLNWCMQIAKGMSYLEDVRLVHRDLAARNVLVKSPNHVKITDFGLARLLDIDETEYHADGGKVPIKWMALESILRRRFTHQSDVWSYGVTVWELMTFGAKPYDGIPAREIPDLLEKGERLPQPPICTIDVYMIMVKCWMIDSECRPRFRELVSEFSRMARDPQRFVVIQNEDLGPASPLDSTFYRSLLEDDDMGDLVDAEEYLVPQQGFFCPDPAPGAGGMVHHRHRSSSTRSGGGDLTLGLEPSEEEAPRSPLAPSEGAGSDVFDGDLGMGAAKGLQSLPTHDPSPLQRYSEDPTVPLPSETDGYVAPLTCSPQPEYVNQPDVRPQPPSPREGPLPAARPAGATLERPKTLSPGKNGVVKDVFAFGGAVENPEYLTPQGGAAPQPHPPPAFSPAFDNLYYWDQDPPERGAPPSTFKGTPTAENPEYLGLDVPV

Take `O=C(c1cccs1)C1CN2CCC1CC2` (centres undefined): the inhibition in [1] was 0% (inactive); in test [8], 0.65% (inactive); in test [9] it was -4.33% (inactive); in test [15], 0.375% (inactive). Further, the viability in test [2] was 89.5%; in test [4] it was 89.5% (inactive); in test [5], 94.3% (inactive); in test [6], 106% (inactive); in [7] (H69AR cells + 2 uM doxorubicin, measured here: viability with 2 uM doxorubicin, stronger effect = lower value) it was 92.8%; in test [7] (H69AR cells, compound alone cytotoxicity), 106%. In addition, the figures for the viability in test [13] and in test [14] were 97.3% (inactive) and 103% (inactive), respectively. Moreover, the Her2 level in test [3] was 122% (inactive). Moreover, the differential viability (reversal) in test [7] (H69AR cells + 2 uM doxorubicin, stronger effect = higher value) was 13.5% (inactive). The growth inhibition in test [10] is -13.4% (inactive); in [11], -12.2% (inactive). In test [12], the viability increase is -0.68% (inactive). Moreover, in test [16], the RAM network inhibition is 5.95% (inactive).

With `CN1CSC(=S)N(C)C1`, the growth inhibition was 51.5% (active) in test [10] and 63.5% (active) in test [11]. Further, the viability increase in test [12] was -7.69% (inactive). For the same molecule, the results for the viability in [13] and in [14] were 13.9% (active) and 19.6% (active), respectively. For the same molecule, in [15], the inhibition was -0.745% (inactive). The RAM network inhibition in test [16] was -1.87% (inactive).

In the case of `CCOC(=O)C1SC2(C(F)(F)C(F)F)CC1(O)c1c(c(OC)c3occc3c1OC)O2` (centres undefined), the growth inhibition in test [10] is -4.93% (inactive); in test [11], -26.4% (inactive). Also, the viability increase in [12] is -0.89% (inactive). Further, the values for the viability in [13] and in test [14] were 98.4% (inactive) and 86.9% (inactive), respectively. The inhibition in test [15] was 1.6% (inactive). For the same molecule, the RAM network inhibition in test [16] is 6.2% (inactive).

Regarding `CCCCP(=O)(O)c1ccccc1`, the figures for the growth inhibition in [10] and in test [11] were -5.46% (inactive) and -11.7% (inactive), respectively. Besides, the viability increase in [12] is -0.51% (inactive). Also, the viability was 101% (inactive) in [13] and 95.4% (inactive) in test [14]. Also, the inhibition in test [15] is 1.03% (inactive). Further, the RAM network inhibition in [16] is 3.03% (inactive).

With `O=C(c1ccccc1)c1cn(CC(=O)N2CCCC2)c2ccccc12`, the growth inhibition in test [10] is -15.1% (inactive); in test [11], -16.4% (inactive). Moreover, the viability increase in [12] was -1.14% (inactive). Also, the viability in test [13] was 102% (inactive); in test [14], 92% (inactive). Besides, the inhibition in test [15] was 3.23% (inactive). Also, in [16], the RAM network inhibition was 4.67% (inactive).

For `CC12CN3CC(C)(CN(C1)C3c1ccco1)C2=O` (centres undefined), the growth inhibition in test [10] is -8.88% (inactive); in test [11] it was -8.04% (inactive). For the same molecule, the viability increase in [12] is -0.55% (inactive). In addition, the figures for the viability in [13] and in test [14] were 95.6% (inactive) and 99.6% (inactive), respectively. The inhibition in [15] is 2.1% (inactive). For the same molecule, the RAM network inhibition in [16] was 2.07% (inactive).

`CN(C)C(=O)Oc1ccc(OC(=O)N(C)C)cc1`: the growth inhibition in [10] was 1.07% (inactive); in test [11] it was -14.3% (inactive). The viability increase in test [12] was 0.6% (inactive). The viability is 104% (inactive) in test [13] and 99.5% (inactive) in test [14]. The inhibition in [15] is 1.02% (inactive). Also, in [16], the RAM network inhibition was -0.32% (inactive).

Regarding `O=C(O)C1CSC(c2cccnc2)N1` (centres undefined), the growth inhibition was -3.98% (inactive) in test [10] and -8.32% (inactive) in [11]. Also, the viability increase in test [12] is -1.05% (inactive). The viability in [13] was 99.3% (inactive); in test [14], 106% (inactive). In [15], the inhibition is 3.04% (inactive). For the same molecule, the RAM network inhibition in [16] is 2.35% (inactive).

Turning to `Cc1cc(Br)ccc1N1C(=O)CC(=O)NC1=O`, the growth inhibition in test [10] is -12.1% (inactive); in test [11], 7.12% (inactive). Further, the viability increase in [12] is -0.25% (inactive). The viability in test [13] is 93.4% (inactive); in test [14] it was 95.3% (inactive). In test [15], the inhibition is 0.535% (inactive). For the same molecule, the RAM network inhibition in test [16] is 0.67% (inactive).

As to `COc1ccc(N2C(=O)CC(N3CC=C(c4ccccc4)CC3)C2=O)cc1` (centres undefined), the growth inhibition in test [10] is -17.8% (inactive); in test [11], -0.61% (inactive). Also, the viability increase in test [12] was 1.66% (inactive). The viability is 101% (inactive) in test [13] and 103% (inactive) in test [14]. Also, the inhibition in test [15] is 0.145% (inactive). In addition, the RAM network inhibition in test [16] was 4.45% (inactive).

`O=c1cccc2n1CC1CC2CN(c2ncnc3c2cnn3-c2ccccc2)C1` (centres undefined): the figures for the growth inhibition in test [10] and in [11] were -14.6% (inactive) and -18.5% (inactive), respectively. The viability increase in test [12] is -1.4% (inactive). Further, the viability in test [13] and in [14] was 101% (inactive) throughout. Besides, in test [15], the inhibition is 1.7% (inactive). In addition, the RAM network inhibition in test [16] is 1.58% (inactive).

`O=c1c2ccccc2nc(-c2ccco2)n1-c1ccccn1`: the values for the growth inhibition in [10] and in test [11] were -12.2% (inactive) and -7.09% (inactive), respectively. In addition, the viability increase in test [12] was -0.82% (inactive). The viability in test [13] is 107% (inactive); in test [14], 95.2% (inactive). Moreover, the inhibition in [15] was 1.16% (inactive). Moreover, the RAM network inhibition in test [16] was 3.37% (inactive).

In the case of `Cn1c(O)c(C=Nc2ccc(Cl)cc2)c(=O)n(C)c1=O`, the growth inhibition in [10] was -7.12% (inactive); in test [11], -0.49% (inactive). In test [12], the viability increase was -0.57% (inactive). The viability in test [13] was 96.2% (inactive); in test [14], 93.7% (inactive). Also, the inhibition in test [15] is 0.685% (inactive). Moreover, in [16], the RAM network inhibition was 4.04% (inactive).

For `CCC(=O)N1CC(=O)Nc2ccc(F)cc2C1c1ccccc1` (centres undefined), the growth inhibition in test [10] was -9.43% (inactive); in [11] it was -11.4% (inactive). Also, the viability increase in [12] was -1% (inactive). The figures for the viability in test [13] and in test [14] were 92.2% (inactive) and 90.9% (inactive), respectively. Besides, in test [15], the inhibition is 2.25% (inactive). Also, the RAM network inhibition in test [16] is 3.64% (inactive).

On to `CN1C(=O)C(Cc2cccs2)C(=O)N(C)C1=O`, for which the growth inhibition is -5.75% (inactive) in test [10] and -4.64% (inactive) in [11]. Besides, the viability increase in [12] was 0% (inactive). The viability in test [13] is 100% (inactive); in test [14], 98.9% (inactive). For the same molecule, in [15], the inhibition was 0.795% (inactive). Also, the RAM network inhibition in test [16] is 4.94% (inactive).

As for `Cc1ccc2occ(CN3CC4CC(C3)c3cccc(=O)n3C4)c(=O)c2c1` (centres undefined), the figures for the growth inhibition in [10] and in [11] were -16.2% (inactive) and -17.7% (inactive), respectively. Besides, in test [12], the viability increase was -2.72% (inactive). For the same molecule, the figures for the viability in [13] and in test [14] were 98.5% (inactive) and 90.8% (inactive), respectively. Moreover, the inhibition in test [15] is 1.96% (inactive). For the same molecule, in [16], the RAM network inhibition was 1.61% (inactive).

For the molecule `C[C@H]1CCC[C@@H](O)CCC/C=C/c2cc(O)cc(O)c2C(=O)O1`, the growth inhibition is -5.6% (inactive) in [10] and -3.65% (inactive) in test [11]. Moreover, the viability increase in test [12] is -7.59% (inactive). Besides, the results for the viability in test [13] and in test [14] were 46.9% (inactive) and 44.9% (inactive), respectively. Also, the inhibition in test [15] is 0.64% (inactive). The RAM network inhibition in test [16] was 1.97% (inactive).

Regarding `O=C(c1ccc2c(c1)OCO2)N1CCC2(CC1)OCCO2`, the growth inhibition in [10] is -5.96% (inactive); in [11], -4.21% (inactive). Also, in test [12], the viability increase is 1.06% (inactive). The viability in [13] is 102% (inactive); in test [14] it was 97.1% (inactive). Further, the inhibition in test [15] is 0.85% (inactive). The RAM network inhibition in [16] is -1.11% (inactive).

Consider `CC1CCCCN1CC(=O)c1ccc2cc[nH]c2c1` (centres undefined), for which the growth inhibition was -4.76% (inactive) in test [10] and 3.28% (inactive) in test [11]. Also, in test [12], the viability increase is -2.48% (inactive). In addition, the viability in test [13] is 98.1% (inactive); in test [14], 89.4% (inactive). Besides, the inhibition in test [15] is 1.31% (inactive). Besides, in test [16], the RAM network inhibition was 2.76% (inactive).

(Values after PubChem BioAssay.)
